Measurements: PubChem BioAssay (NCATS)
Inconclusive results are not listed. A number with no mark means an inactive call. Active and inactive are the calls of the source. Calls come from the whole dose curve; as a rule, active = well fitted inhibition curve with a large enough effect; inconclusive = small, poorly fitted or top-dose-only effect; inactive = flat fitted curve, though single readings scatter.

assay: qHTS to identify inhibitors of the type 1 interferon - major histocompatibility complex class I in skeletal muscle: primary screen against the NCATS LOPAC collection (AID 1347405); settings: iHSKM muscle cells, IFN-b-induced MHC-I HiBiT luminescence, 24 h; series mostly up to 45.9 µM; activity change, negative = inhibition: at the top concentration;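 note: lytic HiBiT luminescence reporting HLA-B protein level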
Summary of the method: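 Luminescence from HiBiT fused to endogenous HLA-B in CRISPR-engineered human myoblasts served as the read-out. Cells received 4.0 ng/ml IFN-beta plus compound (seven concentrations, 1:4.3 steps, highest 46 uM final) for 24 hrs before lytic detection.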
% is set by controls: 0 for no effect and ±100 for the full control effect; potency is the fitted concentration of half-maximal effect.

SMILES | activity change, negative = inhibition [%] | Potency
CCCN1CC[C@@H]2c3cc(O)ccc3CC[C@@H]21 | 2.19 | 
CN(C(=O)Cc1ccc(Cl)c(Cl)c1)C(CN1CCCC1)c1cccc(OCC(=O)O)c1 (stereo unspecified) | -7.76 | 
N[C@@H](Cn1oc(=O)[nH]c1=O)C(=O)O | -4.89 | 
N#C/C(=C/c1ccc(O)c(O)c1)C(N)=S | -17.4 | 
CCCN1CCc2cc(O)cc3c2[C@H]1Cc1ccc(O)c(O)c1-3 | -21.1 | 
CCn1cnc2c(Nc3cccc(Cl)c3)nc(N[C@@H]3CCCC[C@@H]3N)nc21 |  | 2.51 µM (active)
NCCc1c[nH]c2ccc(C(N)=O)cc12 | -2.24 | 
CC(N)[C@H](O)c1ccc(O)c(O)c1 (stereo partly specified) | -18.4 | 
NC(CCCCCP(=O)(O)O)C(=O)O (stereo unspecified) | -8.47 | 
NC(N)=NOCC[C@H](N)C(=O)O | -8.89 | 
CC(N)c1cccc(Cl)c1Cl (stereo unspecified) | 2.93 | 
CC12NC(Cc3ccccc31)c1ccccc12 (stereo unspecified) | -4.22 | 
c1ccc2c(c1)[I+]c1ccccc1-2 |  | 8.91 µM (active)
C[N+]1(C)C2CCC1CC(OC(=O)c1c[nH]c3ccccc13)C2 (stereo unspecified) | -0.653 | 
CC(C)NP(=O)(NC(C)C)OP(=O)(NC(C)C)NC(C)C | 5.4 | 
Clc1cc(I)cc(Cl)c1NC1=NCCN1 | -18.8 | 
COc1ccc2c(c1)C13CCCCC1C(C2)N(C)CC3 (stereo unspecified) | -5.62 | 
CCCN(CCC)[C@@H]1CCc2cccc(O)c2C1 | -16.6 | 
CC(N)Cc1c[nH]c2ccc(OCc3cccs3)cc12 (stereo unspecified) | -15.5 | 
NCC(CP(=O)(O)O)c1ccc(Cl)cc1 (stereo unspecified) | -11 | 
CC(=O)OCC1=C(C(=O)O)N2C(=O)[C@@H](NC(=O)CCC[C@@H](N)C(=O)O)[C@H]2SC1 | 0.781 | 
